Data reported in PMC5540273 (PLoS ONE, 2017).

What was measured:
Conditions in all cases: concentration: 1 μM, replicates: in singlicate; n = 1
BRSK2 = tested on: BRSK2
BTK = tested on: BTK
BUB1 = tested on: BUB1
CAMK1B = tested on: CAMK1B
CAMK1D = tested on: CAMK1D
CAMK1G = tested on: CAMK1G
CAMK1 = tested on: CAMK1
CAMK2A = tested on: CAMK2A
CAMK2B = tested on: CAMK2B
CAMK2D = tested on: CAMK2D
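Note: KINOMEscan kinase panel screen.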

Structure (SMILES) | %Inh (BRSK2) [%] | %Inh (BTK) [%] | %Inh (BUB1) [%] | %Inh (CAMK1B) [%] | %Inh (CAMK1D) [%] | %Inh (CAMK1G) [%] | %Inh (CAMK1) [%] | %Inh (CAMK2A) [%] | %Inh (CAMK2B) [%] | %Inh (CAMK2D) [%]
O=C(NCCNc1ccnc(Nc2ccc(F)cc2)n1)Nc1ccc2c(c1)OCO2 [GSK1379882] | 0 | 0 | 18 | 0 | 9 | 0 | 20 | 0 | 0 | 4
COc1cccc(C2=C(Nc3cccc(C(=O)O)c3)C(=O)NC2=O)c1 [SB-390770] | 17 | 0 | 8 | 30 | 0 | 33 | 3 | 22 | 33 | 0
Nc1ncnc2c1ncn2-c1cccc2ccccc12 [SKF-97184] | 22 | 0 | 37 | 27 | 10 | 8 | 20 | 0 | 0 | 0
CCn1c(-c2nonc2N)nc2ccccc21 [SB-693162/GW549034] | 4 | 29 | 0 | 8 | 20 | 0 | 17 | 5 | 0 | 0
C[C@@H]1CC[C@H](C(=O)NC2CCCCC2)CN1c1cc(-c2ccc3c(N)n[nH]c3c2)nc(N)n1 [GSK2291363] | 10 | 0 | 48 | 2 | 29 | 22 | 35 | 4 | 16 | 18
Cc1ccc(-c2ccc3c(ccc4sc5c(c43)NC[C@@H](C)N=C5N(C)C)n2)cn1 | 0 | 0 | 0 | 0 | 0 | 0 | 0 | 0 | 0 | 0
COc1cccc(-n2cnc3c(N)ncnc32)c1 [SKF-97416] | 6 | 0 | 57 | 20 | 11 | 0 | 16 | 0 | 0 | 12
COc1ccc(CNC(=O)NC2CCN(c3ccnc(Nc4ccc(F)cc4)n3)C2)cc1 (stereo not drawn) [GSK1379706] | 3 | 18 | 50 | 0 | 4 | 8 | 5 | 0 | 0 | 18
O=C1NC(=O)C(c2ccccc2)=C1Nc1cccc(O)c1 [SB-390534] | 0 | 0 | 0 | 0 | 0 | 0 | 0 | 17 | 0 | 62
Cc1cccc(-c2cc(-c3c[nH]nc3-c3ccccn3)ccn2)c1 [GW679395] | 0 | 0 | 28 | 5 | 10 | 0 | 7 | 0 | 0 | 5
CCC(=O)c1c(-c2ccccc2)c2cc(Cl)ccc2c(=O)n1Cc1ccc(C(=O)O)cc1 | 0 | 0 | 0 | 0 | 0 | 0 | 0 | 0 | 0 | 0
COc1ccc(-c2cc3c(C)nc(N)nc3n([C@H]3CC[C@H](O)CC3)c2=O)cn1 | 0 | 0 | 0 | 0 | 0 | 0 | 0 | 0 | 0 | 0
Nc1nccc2scc(-c3ccc4c(c3)CCN4C(=O)Cc3ccccc3)c12 [GSK2576924] | 0 | 0 | 0 | 33 | 10 | 0 | 9 | 10 | 2 | 4
CCCC(=O)Nc1n[nH]c2ncc(-c3cccc4ccccc34)cc12 [SB-642057] | 0 | 0 | 35 | 7 | 14 | 11 | 0 | 0 | 0 | 14
O=C(NCc1cccs1)c1cc(C(=O)c2c(Cl)cccc2Cl)c[nH]1 [GW823670] | 0 | 0 | 0 | 0 | 0 | 0 | 0 | 0 | 0 | 0
Cn1c(=O)c(F)c(Nc2ccc(I)cc2F)c2c(=O)n(OC[C@H](O)CO)cnc21 | 15 | 0 | 0 | 0 | 8 | 0 | 0 | 4 | 12 | 9
CCc1nc(-c2cccc(C)c2)c(-c2ccncc2)s1 | 0 | 0 | 35 | 9 | 23 | 0 | 8 | 0 | 0 | 0
Cc1nc(N(C)[C@H]2CN(C(=O)CC#N)CC[C@H]2C)c2cc[nH]c2n1 | 0 | 0 | 0 | 0 | 15 | 1 | 22 | 0 | 5 | 0
Cc1cccc(-c2nc(Nc3ccc4c(cnn4C)c3)c3ccccc3n2)n1 [GW876731] | 2 | 0 | 34 | 0 | 0 | 0 | 10 | 0 | 8 | 2
COc1cc2nccc(Nc3ccc(OCc4ccc(NC(C)=O)cc4)cc3)c2cc1OC.Cl [GW440135] | 0 | 0 | 46 | 31 | 8 | 0 | 5 | 0 | 0 | 4
Nc1n[nH]c2ncc(-c3ccccc3)cc12 [SB-517081] | 0 | 0 | 34 | 58 | 40 | 17 | 18 | 0 | 0 | 11

Structure (SMILES) | %Inh (BRSK2) [%] | %Inh (BTK) [%] | %Inh (BUB1) [%] | %Inh (CAMK1B) [%] | %Inh (CAMK1D) [%] | %Inh (CAMK1G) [%] | %Inh (CAMK1) [%] | %Inh (CAMK2A) [%] | %Inh (CAMK2B) [%] | %Inh (CAMK2D) [%]
COc1cc2nccc(Nc3cccc(Oc4ccccc4)c3)c2cc1OC.Cl [GW284543] | 1 | 24 | 38 | 28 | 0 | 0 | 2 | 0 | 0 | 6
COc1cc(OC)cc(-c2cc3cnc(N)nc3nc2NC(=O)NC(C)(C)C)c1 | 6 | 0 | 0 | 0 | 0 | 0 | 0 | 0 | 0 | 4
Cl.NS(=O)(=O)c1cccc(Nc2cc(-c3ccc(F)cc3)n[nH]2)c1 [GW824645] | 0 | 0 | 36 | 0 | 0 | 0 | 0 | 0 | 0 | 0
Cc1nn2c(=O)cc(N3CCOCC3)nc2n1Cc1cccc(Cl)c1Cl [GSK2342769] | 0 | 0 | 12 | 28 | 8 | 8 | 9 | 0 | 0 | 1
COc1cc2ncn(-c3cc(OCCCc4ccccc4)c(C(N)=O)s3)c2cc1OC [GSK205189] | 3 | 0 | 20 | 0 | 16 | 24 | 14 | 0 | 0 | 16
FC(F)(F)c1ccc(-c2ncn(CCCN3CCOCC3)c2-c2ccncc2)cc1 [SB-217780] | 7 | 0 | 0 | 35 | 23 | 3 | 0 | 0 | 0 | 3
CCC(=O)c1c(-c2ccccc2)c2cc(Cl)ccc2c(=O)n1Cc1cc(S(C)(=O)=O)n(CC(N)=O)n1 | 0 | 0 | 0 | 0 | 21 | 0 | 3 | 0 | 0 | 0
Fc1cccc(CSc2nnc(-c3ccc4c(c3)CCO4)o2)c1 | 0 | 33 | 25 | 0 | 0 | 2 | 6 | 16 | 24 | 0
CN1C(=O)C(Nc2cc(Cl)c(O)c(Cl)c2)=C(c2ccc(Cl)cc2)C1=O [SB-404321] | 0 | 0 | 12 | 25 | 0 | 0 | 0 | 0 | 0 | 0
CCC(=O)c1c(-c2ccccc2)c2cc(Cl)ccc2c(=O)n1Cc1cc(S(C)(=O)=O)n(CC(F)F)n1 | 0 | 0 | 4 | 0 | 0 | 1 | 0 | 2 | 0 | 0
COc1ccc(Nc2nccc(N3CCC(NS(=O)(=O)c4ccc(NC(C)=O)cc4)C3)n2)cc1 (stereo not drawn) [GSK1379729] | 0 | 26 | 37 | 31 | 19 | 0 | 18 | 0 | 0 | 0
CCn1c(-c2ccoc2)nc2cnccc21 [SB-733887] | 0 | 0 | 59 | 0 | 8 | 0 | 2 | 0 | 0 | 0
Nc1n[nH]c2nnc(-c3ccccc3)c(-c3ccccc3)c12 [GW554060] | 0 | 2 | 60 | 5 | 0 | 4 | 3 | 0 | 0 | 0
Cc1cc(Nc2nc(-c3cccc(C)n3)nc3ccccc23)ccn1 [GW872411] | 13 | 0 | 0 | 0 | 0 | 0 | 0 | 0 | 0 | 0
COc1ccc(-n2cnc3c(N)ncnc32)cc1 [SKF-97236] | 14 | 8 | 4 | 25 | 10 | 0 | 5 | 0 | 0 | 0
COC(=O)c1c(-c2ccccc2)c2cc(C)ccc2c(=O)n1Cc1ccccc1 | 0 | 0 | 0 | 0 | 19 | 12 | 21 | 0 | 0 | 0
O=C(Nc1n[nH]c2nc(-c3ccccc3)c(Cl)cc12)C1CC1 [SB-734909] | 51 | 0 | 0 | 0 | 0 | 0 | 0 | 0 | 0 | 0
COc1cc(Nc2ccnc3ccc(C(F)(F)F)cc23)cc(OC)c1OC [GW577382] | 10 | 35 | 23 | 38 | 14 | 1 | 17 | 0 | 0 | 5
Nc1ncnc2c1ncn2-c1ccc(Cl)cc1 [AH2635] | 9 | 0 | 25 | 3 | 4 | 0 | 5 | 0 | 0 | 0
Nc1nc(N)c2nc(-c3ccccc3)[nH]c2n1 [SKF-12778] | 0 | 0 | 23 | 18 | 0 | 0 | 0 | 0 | 0 | 0
COc1cc2ncn(-c3cc(OCc4ccncc4Br)c(C(N)=O)s3)c2cc1OC [GW854278] | 20 | 0 | 0 | 0 | 0 | 7 | 0 | 37 | 46 | 17
